Rows were chosen to be rich in hits. Some 3% of all compounds tested hit in one or more screens of this group.
HBB splice mod: qHTS Assay for Modulators of Hemoglobin Beta Chain Splicing; Potency, µM (highest dose often 46.1 µM), inactives show at the top dose activation, most hits filed as activators; 65,000 compounds, 0.06% hits; HBB splicing reporter cell assay, activation; EGFP reporter with mutant IVS2-654 intron; response scale: normalised to 500 nM splice-correcting PNA; AID 925, 2007; also: potency is read from the fitted curve at half-maximal effect; 0% is about no effect
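Compounds were applied for 2 days to HeLa EGFP-654 cells, 500/well in Optimem with 2% FCS. The reporter's EGFP is disrupted by mis-splicing of beta-globin intron IVS2-654. Readout: summed well GFP fluorescence from 488 nm laser scanning; reference was 500 nM antisense […] 654 PNA.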
Ub-GFP proteasome: Ubiquitin-GFP Assay. Potency, µM (top dose mostly 45.9 µM), for inactives: at the highest dose activation (GFP accumulation), most hits filed as activators. Ubiquitin-GFP reporter cells, proteasome inhibition, GFP fluorescence; response scale: untreated = 0%, 10 µM MG-132 = 100%. 67,000 tested, under 10 active. AID 526, 2006; active = well fitted activation curve with a large enough effect, not every such curve was filed as active; inconclusive = small, poorly fitted or top-dose-only effect, or another doubt; inactive = no such curve, though single readings can be large or run the other way; also: potency is read from the fitted curve at half-maximal effect
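U2OS Ub(G76V)-GFP reporter; O/N plating, 0.5% FBS; cpd 46 uM–2.9 nM, 4 h, 37 °C; GFP+ cell count, 488/515 nm; norm. to basal vs 10 uM MG-132; CRC fit.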
Hsp90 Hop PPI: qHTS Assay for Disrupters of an Hsp90 Co-Chaperone Interaction; AlphaScreen TPR2A-His6 binding biotin-Hsp90 C-terminal peptide; Potency, µM (series often up to 57 µM), inactives show at the top dose activity change, negative = inhibition; 71,000 compounds, 0.44% hits; active = well fitted curve in either direction with a large enough effect; inconclusive = small, poorly fitted or top-dose-only effect, or another doubt; also: potency is read from the fitted curve at half-maximal effect; % is scaled to controls: 0 for no effect and ±100 for the full control effect
Tau fil binding: qHTS Assay for Tau Filament Binding; 71,000 compounds, 2% hits; recombinant tau filaments, thioflavin S fluorescence, 15 h; filaments grown with octadecylsulfate alongside compound; Potency, µM (series often up to 57.1 µM), for inactives: top-dose activity change, negative = inhibition;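 also: potency is read from the fitted curve at half-maximal effect; % is scaled to controls: 0 for no effect and ±100 for the full control effect; actives lower thioflavin S fluorescence by blocking filaments or displacing dye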
Target sequence (P10636 whole entry, looked up): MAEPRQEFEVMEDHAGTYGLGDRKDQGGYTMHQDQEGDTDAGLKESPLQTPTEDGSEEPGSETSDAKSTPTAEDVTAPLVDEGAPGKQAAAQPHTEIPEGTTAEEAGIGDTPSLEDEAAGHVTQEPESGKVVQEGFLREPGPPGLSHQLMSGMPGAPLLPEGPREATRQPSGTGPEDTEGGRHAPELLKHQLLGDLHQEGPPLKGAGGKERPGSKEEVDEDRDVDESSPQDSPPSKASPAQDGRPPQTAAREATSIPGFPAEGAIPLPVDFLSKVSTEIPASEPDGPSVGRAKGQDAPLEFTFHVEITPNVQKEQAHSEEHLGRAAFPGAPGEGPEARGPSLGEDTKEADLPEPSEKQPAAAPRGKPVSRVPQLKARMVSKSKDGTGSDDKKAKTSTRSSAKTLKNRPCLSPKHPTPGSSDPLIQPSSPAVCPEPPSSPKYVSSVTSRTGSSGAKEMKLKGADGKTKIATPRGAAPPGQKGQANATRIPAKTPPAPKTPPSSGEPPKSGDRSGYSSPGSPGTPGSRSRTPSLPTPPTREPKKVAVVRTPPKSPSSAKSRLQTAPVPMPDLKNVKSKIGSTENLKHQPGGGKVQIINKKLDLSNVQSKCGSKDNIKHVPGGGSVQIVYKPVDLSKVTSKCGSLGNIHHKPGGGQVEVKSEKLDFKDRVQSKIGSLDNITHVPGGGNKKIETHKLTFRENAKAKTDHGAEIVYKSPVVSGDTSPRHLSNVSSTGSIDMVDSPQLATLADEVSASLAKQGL
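Assay mix: 1 uM His-tagged tau, 30 uM sodium octadecylsulfate, thioflavine S dye in HEPES/NaCl/DTT buffer. Compound is added prior to the inducer. Fluorescence after 15 h at 37 C.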
ERK AVP block: qHTS Assay for Inhibitors of the ERK Signaling Pathway using a Homogeneous Screening Assay | 72,000 compounds, 0.99% hits | Potency, µM (titrated, usually from 57.5 µM), for the others: top-dose activity, negative = inhibition, usual class: inhibitors | HEK293-V1b, vasopressin-stimulated pERK AlphaScreen; also: potency is read from the fitted curve at half-maximal effect; % is scaled to controls: 0 for no effect and ±100 for the full control effect; nearly all actives have a fitted effect of over 55% in size
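Overnight-seeded V1b-HEK293 cells in 1% FBS got compound, then vasopressin (25 nM final, 5 min, 37C), then lysis buffer. AlphaScreen detection of phospho-ERK; activity normalized to basal and full-stimulation controls.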
Epigenetic mod: qHTS Assay for Epigenetic Modulators; mouse C127i GFP locus derepression, cytometry, 30 h; Potency, µM (highest dose often 46.1 µM), without a hit: at the top dose GFP derepression (activation); 68,000 compounds, 0.09% hits; also: % of control where 0% means no effect
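Read-out is the number of GFP-positive cells, scored as fluorescent objects 20 to 120 um wide, reflecting derepression of a silenced CMV-GFP reporter in murine C127i cells after 30 h compound exposure at 37 C.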
* = called active by the depositor; i = inactive; u = inconclusive; x = not tested or not shown; [ ] = another dose, or the depositor's remark. Unless noted, calls follow the shape of the dose curve; as a rule, active = well fitted curve in the direction sought with a large enough effect; inconclusive = small, poorly fitted or top-dose-only effect, or another doubt; inactive = no such curve, though single readings can be large; an effect the other way counts as inactive or inconclusive.

SMILES	HBB splice mod	Ub-GFP proteasome	Hsp90 Hop PPI	Tau fil binding	ERK AVP block	Epigenetic mod
CN(C)c1ccc(-c2ccc3ncnc(N(C)C)c3c2)cc1	-1%	2%	-4%	5µM*	u	0%[9.22 µM]
OC1(c2cccc(C(F)(F)F)c2)CCN(c2ncnc3c2[nH]c2ccc(F)cc23)CC1	-4%[57.5 µM]	2%	5%	124%	25µM*	-2%
NC(=O)c1cc2ccc(O)cc2oc1=Nc1ccccc1	3%[0.369 µM]	x	-5%	309%	7.9µM*	0%
COc1ccc(-c2cc(N)n(S(=O)(=O)c3c(F)c(F)c(F)c(F)c3F)n2)cc1OC	3%	-5%	-16%	-9%	5µM*	-5%
CC(=O)Nc1c(O)[nH]c2ccccc12	1%	-1%	-2%	-2%	-2%	-2%
O=C(O)/C=C\c1c2ccc(=O)c(O)c-2oc2c(O)c(O)ccc12	4%[9.22 µM]	-9%[9.17 µM]	u	5µM*	u	-6%[9.22 µM]
N/C(CC/C(N)=N/O)=N\O	4%[9.22 µM]	-5%[9.17 µM]	-2%[11 µM]	-2%[11.4 µM]	-3%[11.5 µM]	0%[9.22 µM]
N#Cc1c(/N=C/c2cccs2)sc2c1CCC2	-2%[57.5 µM]	1%	-9%	16µM*	-19%	0%
CCOc1ccc(-c2[nH]ncc2Oc2ccccc2OC)c(O)c1	3%[0.369 µM]	1%	-10%	u	-4%	0%
C=C1C[C@@]23C[C@@]1(O)CC[C@@H]2[C@]12C=C[C@@H](O)[C@](C)(C(=O)O1)[C@@H]2[C@@H]3C(=O)O	x	x	x	x	8%	x
Brc1ccc(C2Nc3cccc4cccc(c34)N2)o1	-1%	-13%	u	10µM*	u	2%
CCCn1c(NC(=O)c2cccc(S(=O)(=O)N3CCCC3)c2)nc2ccccc21	-5%[57.5 µM]	-3%	-3%	28%	u	-2%
CC(=O)C1=C(C)NC(SCC(=O)c2cc(Cl)ccc2Cl)=C(C#N)C1c1ccco1 (stereo unspecified)	0%[9.22 µM]	5%	7%	92%	32%	-2%
Fc1ccc2[nH]c3c(N4CCN(c5ccccc5)CC4)ncnc3c2c1	0%[1.84 µM]	-7%	-8%	70%	10µM*	4%[20.6 µM]
CN(C)c1ncc2nc(-c3ccccc3)c(=O)n(C3CC3)c2n1	2%	3%	20µM*	322%	44%	-3%[9.22 µM]
CN(C)c1ccc(-c2nc(Nc3ccncc3)c3ccccc3n2)cc1	0%	0%	0%	10µM*	16µM*	0%[9.22 µM]
O=C(OC1CCCCC1)c1ccc2c(c1)C1C=CCC1C(C(=O)O)N2 (stereo unspecified)	-1%	0%	u	0.63µM*	45%	6%
O=C(Nc1ccc2c(c1)OCO2)C1Cc2ccccc2CN1S(=O)(=O)c1cccs1 (stereo unspecified)	0%[57.5 µM]	3%	-7%	25µM*	-47%	-1%
Oc1ccc(C=Nc2ccc3ncccc3c2)c(O)c1	x	x	x	x	x	-3%[20.6 µM]
Fc1cccc(Cl)c1/C=N\N=C1c2ccccc2-c2ccccc21	3%[9.22 µM]	-4%[9.17 µM]	u	4µM*	-20%[11.5 µM]	14%[9.22 µM]
COc1ccc(OC(=O)CCCN2C(=O)c3ccccc3C2=O)cc1	4%	-1%	1%	15%	-13%	6%
NC(=S)SCCC(=O)O	3%[9.22 µM]	3%[9.17 µM]	-2%[11 µM]	-2%[11.4 µM]	-18%[11.5 µM]	-2%[9.22 µM]
CCN(CC)CCCN1C(=O)C(O)=C(C(=O)c2ccco2)C1c1ccc(C)o1 (stereo unspecified)	0%	4%	-4%	13%	-6%	0%
O=C(O)CCCCn1cnc2c(=S)nc[nH]c21	3%[9.22 µM]	3%[9.17 µM]	1%[11 µM]	3%[11.4 µM]	-1%[11.5 µM]	0%[9.22 µM]
COC(=O)c1cn(CCOc2ccccc2)c2ccccc12	-1%	-1%	25µM*	-8%	13%	-2%
SMILES	HBB splice mod	Ub-GFP proteasome	Hsp90 Hop PPI	Tau fil binding	ERK AVP block	Epigenetic mod
CN1CCN(Cc2ccc(OCc3ccccc3)cc2)CC1	0%[9.22 µM]	8%	-4%	1%	-5%	-2%
O=C(Nc1ccc(Nc2ccccc2)cc1)c1ccc(Br)o1	0%	3%	-17%	16µM*	u	4%
COC(=O)c1ccccc1NC(=O)CNc1cc(Cl)ccc1N1CCOCC1	0%[57.5 µM]	-1%	u	16µM*	61%	0%
N[C@@H](CC1=CS(=O)(=O)c2ccc(Cl)cc21)C(=O)O	0%[9.22 µM]	-2%[9.17 µM]	-6%[11 µM]	-17%[11.4 µM]	-8%[11.5 µM]	2%[9.22 µM]
O=S(=O)(O)c1cc(O)c2c(N=Cc3ccccc3O)cc(S(=O)(=O)O)cc2c1	1%[9.22 µM]	5%[9.17 µM]	-5%[11 µM]	18%[11.4 µM]	5%[11.5 µM]	1%[9.22 µM]
CCOC(=O)c1ccc(-n2[nH]c(-c3ccccc3)cc2=O)cc1	0%	0%	-11%	16µM*	-6%	0%
CSc1ncnc2c1ncn2CC(=O)[C@H]1CC[C@H]2[C@H]3CCC4=CC(=O)CC[C@@]4(C)[C@@H]3CC[C@@]12C	-1%[9.22 µM]	-6%[9.17 µM]	-4%[11 µM]	64%[11.4 µM]	4µM*	-3%[9.22 µM]
O=C(O)CCSc1nc2ccc(Br)cc2[nH]1	x	-5%	-5%	1%	27%	-1%
Fc1ccc(C2CC(c3ccc(F)cc3)n3ncnc3N2)cc1 (stereo unspecified)	0%[57.5 µM]	-3%	-3%	-7%	-19%	0%
c1ccc(CNc2nc(-c3ccc4c(c3)OCO4)nc3ccccc23)cc1	-2%	-3%	7%	202%	20µM*	-3%[9.22 µM]
C=CCSC1=C(C#N)C(c2cccc(OC)c2)CC(=O)N1 (stereo unspecified)	x	4%	0%	-1%	12%	4%
Cc1ccc(-c2cc(C(F)F)n3ncc(C(=O)N4CCN(c5ccccn5)CC4)c3n2)cc1	-1%	5%	-4%	u	-10%	-2%
CCOC(=O)c1c(NC(=O)CSc2nc3cccnc3n2C)sc(C(C)=O)c1C	-4%	5%	-2%	1%	-28%	0%
Cc1cc(N2CCOCC2)c2c(N)c(Br)cc(C)c2n1	-3%[0.0738 µM]	6%[9.17 µM]	4%[11 µM]	3.2µM*	u	2%
O=C1CSC(=S)N1/N=C\c1ccc(Cl)c([N+](=O)[O-])c1	5%[9.22 µM]	3%[9.17 µM]	-8%[11 µM]	4µM*	-11%[11.5 µM]	0%[9.22 µM]
Cc1ccc(S(=O)(=O)n2c3ccccc3c3nnc(C(=O)c4ccccc4)nc32)cc1	1%[9.22 µM]	x	x	x	11%[11.5 µM]	x
N=C(N)SCCc1ccc(OCc2ccc([N+](=O)[O-])cc2)cc1	x	0%	-3%	32µM*	u	-1%

Source: PubChem BioAssay (National Center for Advancing Translational Sciences (NCATS))
